Source: PubChem
Only some compounds are listed: those with a hit (about 19% of all), similar ones and a draw of the others.
IL-1B inflam inh: inhibitors of inflammasome signaling (IL-1 beta secretion). AID 743279. activity change, % at 57.5 µM. hit rate 4.7% among 360,000. THP-1 LPS/ATP IL-1B secretion, AlphaLISA, 16 h; hits give low values; in the data active = activity change below about -50%; inconclusive = mostly about -30% to -49%
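THP-1 cells pretreated 1 hr with compounds (up to 57.5 uM final), then stimulated with LPS (250 ng/mL final) plus ATP (1.25 mM final); secreted IL-1B measured by AlphaLISA after 16 hr, decreased signal indicating inhibition.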
DT40 TDP1 no CPT: qHTS for Inhibitors of human tyrosyl-DNA phosphodiesterase 1 (TDP1): qHTS in cells in absence of CPT; DT40 Tdp1-/- hTDP1 cells, no CPT, ATP luminescence, 48 h; Potency, µM (highest dose often 46.2 µM), most hits filed as inhibitors; hit rate 15% among 420,000; AID 686978, 2013; note: nearly all actives have a fitted effect of over 55% in size
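Stably hTDP1-transfected Tdp1-null chicken DT40 cells were treated with library compounds minus camptothecin and grown for at least 48 hr at 37 °C, after which cellular ATP was quantified by luminescence.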
TDP1 cell CPT: DT40-hTDP1 cell growth loss with CPT | chicken DT40 Tdp1-/-;hTDP1 cells + 20 nM CPT, ATP luminescence, 48 h | Potency, µM (series often up to 46.2 µM), actives largely listed as inhibitors | hit rate 12% among 420,000; note: nearly all actives have a fitted effect of over 55% in size
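Chicken DT40 Tdp1-/- cells complemented with human TDP1, 400 cells/well, exposed to compounds plus 20 nM camptothecin for at least 48 h at 37 C; viability read as ATP content by CellTiter-Glo luminescence.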
HT1080-NT tox: kills 2HG-producing HT-1080-NT fibrosarcoma cells; HT-1080-NT fibrosarcoma viability, CellTiter-Glo ATP luminescence, 48 h; Potency, µM (top dose mostly 46.1 µM), usual class: cytotoxic; hit rate 1.6% among 360,000;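 note: NT is the 2HG producing partner of a matched IDH1 knockdown line; nearly all actives have a fitted effect of over 55% in size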
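HT-1080-NT; 750 cells/well; 5% FBS RPMI; 48 h compound, 37 degrees C; CellTiter-Glo luminescence; curve fitting and curve-class assignment.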
HT1080 IDH1KD tx: HT-1080 IDH1 knockdown cell toxicity (counter line) | HT-1080 IDH1 knockdown viability, ATP luminescence, 48 h | Potency, µM (highest dose often 46.1 µM), usual class: cytotoxic | hit rate 2% among 360,000
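CellTiter-Glo luminescence after 48 h compound exposure at 37 degrees C of IDH1-knockdown HT-1080 cells in 5% FBS RPMI. %Activity scaled between DMSO wells and cell-free media wells, with curves fitted and assigned curve classes.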
Each line names hits and unclear results; the compound was inactive in the other large screens. Unless noted, calls come from the whole dose curve; as a rule, active = well fitted curve in the direction sought with a large enough effect; inconclusive = small, poorly fitted or top-dose-only effect, or another doubt; inactive = no such curve, though single readings can be large; an effect the other way counts as inactive or inconclusive.

Cc1ccc(NC(=O)COC(=O)c2cccc(S(=O)(=O)N3CCCCCC3)c2)cc1	none
N[C@@H](C(=O)O)[C@@H](CC(=O)O)c1ccc(Cl)cc1	none (no result: IL-1B inflam inh, HT1080-NT tox, HT1080 IDH1KD tx)
Cc1ccc(OCC(O)CN2CCN(c3ccccn3)CC2)c(C)c1 (stereo not drawn)	none
N#CC1=C(SCC(=O)Nc2ccccc2)NC(=O)CC1c1ccco1 (stereo not drawn)	DT40 TDP1 no CPT 18.4µM, TDP1 cell CPT 7.31µM, HT1080-NT tox 14.1µM, HT1080 IDH1KD tx inconclusive
C#CCOc1c(Br)cc(C2C(C(=O)OC)=C(C)NC3=C2C(=O)c2ccccc23)cc1OCC (stereo not drawn)	DT40 TDP1 no CPT 5.8µM, TDP1 cell CPT inconclusive (no result: IL-1B inflam inh, HT1080-NT tox, HT1080 IDH1KD tx)
O=C(c1cc(S(=O)(=O)N2CCN(c3ccccc3)CC2)ccc1Cl)N1CCCCCCC1	IL-1B inflam inh -53, DT40 TDP1 no CPT 15µM, TDP1 cell CPT inconclusive
C=C1CCN(c2ccc(C(=O)NCCC)cc2[N+](=O)[O-])CC1	IL-1B inflam inh -55.4, DT40 TDP1 no CPT 16.4µM, TDP1 cell CPT 16.4µM
CCOc1ccc(C(=O)NCCS(=O)(=O)N2CCN(c3ccccc3F)CC2)cc1OCC	DT40 TDP1 no CPT inconclusive (no result: IL-1B inflam inh, HT1080-NT tox, HT1080 IDH1KD tx)
O=C1c2[nH]nc(-c3ccccc3O)c2C(c2ccc(Cl)cc2)N1CCc1ccccc1 (stereo not drawn)	DT40 TDP1 no CPT 16µM, TDP1 cell CPT 21µM (no result: IL-1B inflam inh, HT1080-NT tox, HT1080 IDH1KD tx)
O=C(CCNC(=O)c1ccc([N+](=O)[O-])cc1)Nc1cc(C(F)(F)F)ccc1N1CCOCC1	DT40 TDP1 no CPT inconclusive, TDP1 cell CPT inconclusive
Cc1cc(Cl)ccc1N=C1N=C(N)c2ccccc21	DT40 TDP1 no CPT inconclusive, TDP1 cell CPT inconclusive, HT1080-NT tox 23.1µM, HT1080 IDH1KD tx inconclusive
Cc1c(C(=O)NN2CCOCC2)oc2c1ccc1ccccc12	IL-1B inflam inh -71, DT40 TDP1 no CPT inconclusive
c1ccc2c(c1)Cc1cc3ccccc3nc1-2	DT40 TDP1 no CPT 21µM, TDP1 cell CPT inconclusive, HT1080 IDH1KD tx inconclusive
Nn1c(SCC(=O)N2CCCC2)nnc1-c1cccs1	none
COc1ccc(C(=O)Nc2ccc(-c3nnc4n3CCCCC4)cc2)cc1OC	DT40 TDP1 no CPT 13µM, TDP1 cell CPT 13µM (no result: IL-1B inflam inh, HT1080-NT tox, HT1080 IDH1KD tx)
CN1C2CCC1/C(=C\c1ccc(F)cc1)C(=O)/C2=C/c1ccc(F)cc1	IL-1B inflam inh -87, DT40 TDP1 no CPT 16µM, TDP1 cell CPT 21µM
Cc1cccn2c(NC(=O)c3ccccc3F)c(-c3ccccc3)nc12	none
CCOc1ccccc1C(=O)NCC(=O)NNC(=O)CN(C)S(=O)(=O)c1ccc(Cl)cc1	DT40 TDP1 no CPT 12µM, TDP1 cell CPT 21µM, HT1080-NT tox inconclusive
COc1cc2cc(CNc3ccc(C)cc3)c(=O)n(CC(=O)Nc3ccc(F)cc3F)c2cc1OC	DT40 TDP1 no CPT 16µM, TDP1 cell CPT inconclusive (no result: IL-1B inflam inh, HT1080-NT tox, HT1080 IDH1KD tx)
N#Cc1ccc(Oc2ccc(-c3nc4ccccc4nc3-c3ccccc3)cc2)cc1C#N	DT40 TDP1 no CPT 18.4µM, TDP1 cell CPT 9.2µM
O=C(NCc1nnc(SCc2ccc(C(F)(F)F)cc2)n1-c1ccccc1)C12CC3CC(CC(C3)C1)C2	DT40 TDP1 no CPT 13µM, TDP1 cell CPT inconclusive
COc1ccc(CCCNC(=O)C2Cc3c(-c4cccc(NC(C)=O)c4)ccnc3O2)cc1 (stereo not drawn)	DT40 TDP1 no CPT 3.66µM, TDP1 cell CPT 5.8µM, HT1080-NT tox inconclusive, HT1080 IDH1KD tx inconclusive
COc1cccc(-c2ccc3ncnc(N4CCN(C)CC4)c3c2)c1	DT40 TDP1 no CPT 23µM, TDP1 cell CPT 13µM (no result: IL-1B inflam inh, HT1080-NT tox, HT1080 IDH1KD tx)
O=C(Cc1coc2ccc3ccccc3c12)N1CCN(c2ncccn2)CC1	DT40 TDP1 no CPT inconclusive, TDP1 cell CPT inconclusive
Oc1ccc2c(c1)C1CCCC1(N1CCOCC1)O2 (stereo not drawn)	DT40 TDP1 no CPT inconclusive, TDP1 cell CPT 23.1µM
COc1ccc2c(c1)NC(c1ccc(N(C)C)cc1)c1cccn1-2 (stereo not drawn)	DT40 TDP1 no CPT 15µM, TDP1 cell CPT inconclusive
Cc1ccc(CNC(=O)NC2COc3ccccc3C2)cc1 (stereo not drawn)	none (no result: IL-1B inflam inh, HT1080-NT tox, HT1080 IDH1KD tx)
Cc1ccc(C)c(N2CCN(C(=O)C34CC5CC(C3)CC(n3nnc(C)n3)(C5)C4)CC2)c1	IL-1B inflam inh inconclusive, DT40 TDP1 no CPT 7.31µM, TDP1 cell CPT 6.51µM, HT1080-NT tox inconclusive, HT1080 IDH1KD tx inconclusive
CC(C)(C)C(=O)n1nc(-c2ccccc2)oc1=O	none
Cc1ccccc1NC(=S)N(Cc1ccccc1)Cc1cccnc1	IL-1B inflam inh -60
Cc1ccc(NS(=O)(=O)c2ccc3c(c2)CCN3C(=O)CCC(=O)O)cc1Cl	none
Cn1ccnc1SCCNC(=O)CCc1nnc(CCc2ccccc2)o1	DT40 TDP1 no CPT inconclusive
C=CCNC(=O)c1cn(CC)c2cc(N3CCN(C(=O)c4ccco4)CC3)c(F)cc2c1=O	DT40 TDP1 no CPT 15µM, TDP1 cell CPT 23µM
COC(=O)c1ccc2c(=O)n(CCCCCC(=O)N3CCN(c4ccccc4)CC3)c(=O)[nH]c2c1	DT40 TDP1 no CPT 10µM, TDP1 cell CPT 18µM
O=C(CN1C(=O)c2cccc([N+](=O)[O-])c2C1=O)OCC(=O)N1CCCCC1	none
CCN(CC)C(=O)c1c(NC(=O)c2cccc(C)c2)sc2c1CCC(C)C2 (stereo not drawn)	DT40 TDP1 no CPT 16.4µM, TDP1 cell CPT 23.1µM (no result: IL-1B inflam inh, HT1080-NT tox, HT1080 IDH1KD tx)
Cc1ccccc1CSc1nnc(C)c(=O)n1N	none
CC(NS(=O)(=O)c1ccc(Cl)cc1)C(=O)N1CCOCC1 (stereo not drawn)	none
O=C1CCN(S(=O)(=O)c2ccccc2)C2CCCCC12 (stereo not drawn)	DT40 TDP1 no CPT inconclusive
CCOc1cc(C2NC(=O)N(C)C(C)=C2C(=O)OC)cc(Br)c1O (stereo not drawn)	none
O=C(CN1CCCC1)Nc1ccc([N+](=O)[O-])cc1	none
Nc1ccc2c(c1)C(=NO)c1ccccc1-2	DT40 TDP1 no CPT 8.2µM, TDP1 cell CPT 18µM
COc1ccc(S(=O)(=O)n2nc(-c3ccco3)nc2NCc2ccc(C(C)C)cc2)cc1	DT40 TDP1 no CPT 23µM, TDP1 cell CPT 18µM (no result: IL-1B inflam inh, HT1080-NT tox, HT1080 IDH1KD tx)
Cc1ccc(-c2cc(C(F)(F)F)n3nc(C(=O)NCC45CC6CC(CC(C6)C4)C5)cc3n2)cc1	none (no result: IL-1B inflam inh, HT1080-NT tox, HT1080 IDH1KD tx)
